From PubChem BioAssay (EPA / NIEHS)
Values joined by “and” are separate entries in the source; they are usually repeats but may differ in a detail not shown here. Equal entries are not always repeated. Where a structure was tested more than once in an assay, its records may differ in their call. Active and inactive are the calls of the source. The calls were made as follows: active = hit-call score of the fitted dose curve at least 0.9, where 1 is the maximum; inactive = score below 0.9.

What was measured:
[1] = APR_HepG2_P-H2AX_72hr: Apredica 72-hour HepG2 Assay for H2AX Phosphorylation (AID 2282916); details: imaging, actives raise or lower the signal;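 also: phospho-histone H2A.x immunostain intensity per cell marking DNA damage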
Summary of the method: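 Following 72 hr treatment with 0.39–200 uM compound, HepG2 cells were formaldehyde-fixed, permeabilized and stained for phospho-H2A.x; signal was measured by high-content imaging and fitted bidirectionally against DMSO controls.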

[2] = APR_HepG2_MitoMembPot_72hr: Apredica 72-hour HepG2 Assay for Mitochondrial Membrane Potential (AID 2282917); details: imaging, actives raise or lower the signal
Summary of the method: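 Membrane potential read by MitoTracker Red CMXRos (250 nM, 30 min, pre-fixation) fluorescence imaging of HepG2 after 72 hr exposure. Ten concentrations, 0.39–200 uM, duplicate wells, 0.5% DMSO; fitted in both directions against DMSO baseline.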

[3] = APR_HepG2_MitoticArrest_72hr: Apredica 72-hour HepG2 Assay for Mitotic Arrest (AID 2282918); details: high-content imaging, actives raise or lower the signal
Summary of the method: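 High-content imaging of fixed human HepG2 cells after 72 h compound exposure (0.39–200 uM, duplicates, 0.5% DMSO); mitotic arrest scored from phospho-histone H3 and nuclear Hoechst staining relative to DMSO.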

[4] = APR_HepG2_P-H2AX_24hr: Apredica 24-hour HepG2 Assay for H2AX Phosphorylation (AID 2282920); details: high-content imaging, actives raise or lower the signal
Summary of the method: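 High-content imaging of phospho-histone H2A.x immunofluorescence, nuclei counterstained with Hoechst 33342, in fixed HepG2 cells. Compounds ran 0.39–200 uM in duplicate for 24 h, final DMSO 0.5%. Signal change fitted both directions against DMSO.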

[5] = APR_HepG2_StressKinase_72hr: Apredica 72-hour HepG2 Assay for Stress Kinase (AID 2282921); details: HepG2 stress kinase (phospho-c-Jun) imaging, actives raise or lower the signal
Summary of the method: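 Fluorescence intensity of Cy3-tagged anti-phospho-c-Jun antibody, quantified per cell from Hoechst-defined nuclei across six images per well, served as the read-out following 72 h exposure (0.39–200 uM, 0.5% v/v DMSO).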

[6] = APR_HepG2_StressKinase_24hr: Apredica 24-hour HepG2 Assay for Stress Kinase (AID 2282922); details: HepG2 stress kinase (phospho-c-Jun) imaging, actives raise or lower the signal
Summary of the method: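 HepG2, 24 hr dosing, 0.39–200 uM in duplicate, 0.5% DMSO; formaldehyde fix (3.7%), 0.5% Triton X-100; anti-phospho-c-Jun + Cy3 secondary, Hoechst counterstain; ArrayScan imaging; bidirectional curve fit vs DMSO baseline.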

[7] = APR_HepG2_NuclearSize_72hr: Apredica 72-hour HepG2 Assay for Nuclear Size (AID 2282925); details: high-content imaging, actives raise or lower the signal
Summary of the method: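 HepG2; cpd 0.39–200 uM, 10 conc, duplicate; 72 h; DMSO 0.5% v/v; fix 3.7% formaldehyde 30 min RT; Triton permeabilization; Hoechst 2 ug/mL; HCS imaging 20x; nuclear diameter; gain/loss fit vs DMSO.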

[8] = ATG_CRE_CIS: Attagene CIS-FACTORIAL HepG2 Assay for human cAMP Responsive Element (CRE) binding protein 3 (AID 2282926); details: HepG2 CRE cis-reporter, Attagene multiplexed mRNA; actives raise or lower the signal
Summary of the method: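 Multiplexed transcription-unit reporters transfected into HepG2; 24 h dosing; RT-PCR/capillary electrophoresis fluorescence read-out; bidirectional fit vs DMSO.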

[9] = target: CCAAT/enhancer-binding protein beta (Homo sapiens) (UniProt P17676); assay: ATG_C_EBP_CIS: Attagene CIS-FACTORIAL HepG2 Assay for human CCAAT/Enhancer Binding Protein (C/EBP) beta (AID 2282927); details: HepG2 Attagene cis-factorial transcription factor reporter; actives raise or lower the signal
Sequence of CCAAT/enhancer-binding protein beta (Homo sapiens) (P17676 whole entry, looked up): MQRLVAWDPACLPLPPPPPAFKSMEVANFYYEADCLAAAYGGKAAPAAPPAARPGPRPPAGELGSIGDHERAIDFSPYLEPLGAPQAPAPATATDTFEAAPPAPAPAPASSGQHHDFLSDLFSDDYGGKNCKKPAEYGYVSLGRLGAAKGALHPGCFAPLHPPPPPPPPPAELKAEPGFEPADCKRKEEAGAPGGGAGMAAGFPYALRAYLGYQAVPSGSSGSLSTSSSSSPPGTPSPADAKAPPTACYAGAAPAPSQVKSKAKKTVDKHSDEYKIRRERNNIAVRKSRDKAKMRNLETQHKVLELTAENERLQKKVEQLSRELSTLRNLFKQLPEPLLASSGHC
Summary of the method: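 Changes in reporter mRNA, rather than exogenous chimeric receptor activity, reflect native C/EBP signalling in transfected HepG2 cells dosed for 24 h; transcripts are detected by RT-PCR and capillary electrophoresis.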

[10] = ATG_DR4_LXR_CIS: Attagene CIS-FACTORIAL HepG2 Assay for human Liver X Receptor (LXR), DR4 submotif (AID 2282929); details: HepG2 Attagene DR4 cis-reporter, mRNA transcription; actives raise or lower the signal
Summary of the method: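 The endpoint is DR4-element-driven reporter transcripts after 24 h chemical exposure of transfected HepG2 cells. These were measured via RT-PCR and capillary electrophoresis, and gain or loss of signal was fitted relative to DMSO controls.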

[11] = target: Aryl hydrocarbon receptor (Homo sapiens) (UniProt P35869); assay: ATG_Ahr_CIS: Attagene CIS-FACTORIAL HepG2 Assay for human Aryl Hydrocarbon Receptor (Ahr) (AID 2282930); details: HepG2 AhR cis-factorial reporter transcription; actives raise or lower the signal
Sequence of Aryl hydrocarbon receptor (Homo sapiens) (P35869 whole entry, looked up): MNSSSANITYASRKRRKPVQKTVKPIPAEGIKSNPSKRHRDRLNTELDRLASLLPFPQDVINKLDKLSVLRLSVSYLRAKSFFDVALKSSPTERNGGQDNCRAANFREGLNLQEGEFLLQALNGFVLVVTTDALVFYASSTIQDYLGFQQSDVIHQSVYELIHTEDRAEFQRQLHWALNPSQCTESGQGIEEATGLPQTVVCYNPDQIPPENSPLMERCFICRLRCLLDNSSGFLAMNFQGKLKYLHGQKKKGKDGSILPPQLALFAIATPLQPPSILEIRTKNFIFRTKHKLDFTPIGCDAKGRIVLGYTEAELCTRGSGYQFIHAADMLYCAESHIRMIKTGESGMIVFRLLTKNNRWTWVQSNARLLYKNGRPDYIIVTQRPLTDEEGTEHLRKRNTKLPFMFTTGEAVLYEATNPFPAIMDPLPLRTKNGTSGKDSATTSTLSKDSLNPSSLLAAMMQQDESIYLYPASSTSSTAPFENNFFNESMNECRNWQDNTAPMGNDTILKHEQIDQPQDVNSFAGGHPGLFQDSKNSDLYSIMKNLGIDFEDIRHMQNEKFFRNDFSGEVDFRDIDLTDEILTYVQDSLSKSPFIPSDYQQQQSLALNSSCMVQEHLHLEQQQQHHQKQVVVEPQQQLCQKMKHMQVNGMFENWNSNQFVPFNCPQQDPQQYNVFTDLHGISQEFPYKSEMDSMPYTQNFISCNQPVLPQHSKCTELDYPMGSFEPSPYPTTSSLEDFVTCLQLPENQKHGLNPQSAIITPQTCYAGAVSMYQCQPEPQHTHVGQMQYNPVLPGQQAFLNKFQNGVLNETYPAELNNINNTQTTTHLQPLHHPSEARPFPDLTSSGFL
Summary of the method: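 HepG2, transient MRTU (cis) transfection, 24 h exposure. RNA → cDNA → PCR → 6-FAM primer extension → HpaI 2 h 37 C → CE. Fit: bidirectional, DMSO baseline.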

[12] = ATG_AP_1_CIS: Attagene CIS-FACTORIAL HepG2 Assay for human Activator Protein 1 (AP-1) (AID 2282931); details: HepG2 Attagene cis-factorial AP-1 reporter mRNA; actives raise or lower the signal
Summary of the method: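 Readout is reporter transcript level from endogenous transcription factor activity, quantified by RT-PCR with fluorescent primer extension and capillary electrophoresis. Transiently transfected HepG2 cells, 24 h exposure. Curves fitted both directions versus DMSO.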

[13] = ATG_AP_2_CIS: Attagene CIS-FACTORIAL HepG2 Assay for human Activator Protein 2 (AP-2) (AID 2282932); details: HepG2 AP-2 cis-reporter, Attagene transcription factor profiling; actives raise or lower the signal
Summary of the method: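 Step one: transient transfection of HepG2 with reporter transcription units. Step two: 24 h chemical exposure. Step three: RNA extraction, RT-PCR, labelled fragment analysis by capillary electrophoresis; DMSO serves as baseline.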

[14] = ATG_BRE_CIS: Attagene CIS-FACTORIAL HepG2 Assay for human Bone Morphogenetic Protein (BMP) Response Element (BRE) (AID 2282933); details: HepG2 BMP response element reporter, Attagene transcription factor profiling; actives raise or lower the signal
Summary of the method: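 Endogenous transcription factor activity at a BMP response element was monitored in transfected HepG2 cells 24 h after dosing. Fluorescent RT-PCR products were resolved by capillary electrophoresis, and activity was fitted in both directions versus DMSO.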

[15] = target: Retinoic acid receptor alpha (Homo sapiens) (UniProt P10276); assay: ATG_DR5_RAR_CIS: Attagene CIS-FACTORIAL HepG2 Assay for human Retinoic Acid Receptor Alpha (RARE), DR5 submotif (AID 2282934); details: HepG2 Attagene cis-factorial RARE DR5 reporter, mRNA; actives raise or lower the signal;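 as to AC50: reporter responds to endogenous RAR alpha beta and gamma in HepG2 not RARA alone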
Sequence of Retinoic acid receptor alpha (Homo sapiens) (P10276 whole entry, looked up): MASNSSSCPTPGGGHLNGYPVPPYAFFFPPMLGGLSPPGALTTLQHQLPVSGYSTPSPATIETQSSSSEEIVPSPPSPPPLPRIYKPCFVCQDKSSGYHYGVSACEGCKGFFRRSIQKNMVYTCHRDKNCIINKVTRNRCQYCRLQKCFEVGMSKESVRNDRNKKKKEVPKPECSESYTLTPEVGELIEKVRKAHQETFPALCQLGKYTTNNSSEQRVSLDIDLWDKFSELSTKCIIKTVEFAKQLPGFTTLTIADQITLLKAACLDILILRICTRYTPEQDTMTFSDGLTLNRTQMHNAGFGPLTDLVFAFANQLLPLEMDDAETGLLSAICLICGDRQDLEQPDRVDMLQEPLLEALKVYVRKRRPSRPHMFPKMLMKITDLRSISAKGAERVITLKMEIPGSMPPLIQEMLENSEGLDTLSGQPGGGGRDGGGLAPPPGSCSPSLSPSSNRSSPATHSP
Summary of the method: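 HepG2, transient cis-reporter transfection, 24 h exposure. mRNA readout: RT-PCR, FAM label, HpaI cut, capillary electrophoresis. DMSO baseline, gain/loss fitting.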

[16] = target: Transcription factor E2F1 (Homo sapiens) (UniProt Q01094); assay: ATG_E2F_CIS: Attagene CIS-FACTORIAL HepG2 Assay for human E2F Transcription Factor 1 (AID 2282935); details: HepG2 Attagene cis-reporter, E2F reporter RNA transcripts; actives raise or lower the signal
Sequence of Transcription factor E2F1 (Homo sapiens) (Q01094 whole entry, looked up): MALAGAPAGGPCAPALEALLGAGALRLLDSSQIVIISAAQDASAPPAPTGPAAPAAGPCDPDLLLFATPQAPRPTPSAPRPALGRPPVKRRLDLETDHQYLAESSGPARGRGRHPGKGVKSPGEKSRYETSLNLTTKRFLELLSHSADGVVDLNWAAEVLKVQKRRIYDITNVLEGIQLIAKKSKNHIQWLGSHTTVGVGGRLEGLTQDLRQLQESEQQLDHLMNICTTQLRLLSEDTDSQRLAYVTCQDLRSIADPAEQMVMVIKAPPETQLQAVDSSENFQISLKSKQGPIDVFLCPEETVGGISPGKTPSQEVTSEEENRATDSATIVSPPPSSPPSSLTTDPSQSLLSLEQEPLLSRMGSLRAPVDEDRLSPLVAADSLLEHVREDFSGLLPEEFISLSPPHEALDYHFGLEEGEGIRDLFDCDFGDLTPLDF
Summary of the method: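 Total RNA from 24 h-treated, reporter-transfected HepG2 cells undergoes DNase I treatment, oligo(dT) reverse transcription, PCR and 6-FAM primer extension before capillary electrophoresis.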

[17] = APR_HepG2_p53Act_72hr: Apredica 72-hour HepG2 Assay for p53 Activation (AID 2282923); details: high-content imaging, actives raise or lower the signal;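 also: average cellular p53 protein immunofluorescence intensity in HepG2 cells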
Summary of the method: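 HepG2 monolayers receive test compounds in duplicate at ten concentrations (0.39 through 200 uM) for 72 hr. They are then formaldehyde-fixed, antibody-labelled for p53, Hoechst-stained and imaged, with activity fitted bidirectionally versus DMSO.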

[18] = APR_HepG2_MitoMass_72hr: Apredica 72-hour HepG2 Assay for Mitochondrial Mass (AID 2282924); details: high-content imaging, actives raise or lower the signal;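 also: MitoTracker Red CMXRos stain intensity per cell imaged as mitochondrial mass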
Summary of the method: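 HepG2, 72 hr cmpd, 10 conc 0.39–200 uM in dup, DMSO 0.5% v/v. MitoTracker Red CMXRos 250 nM 30 min pre-fix; formaldehyde 3.7% fix 30 min RT. HCS imaging, gain/loss fit vs DMSO.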

[19] = ATG_CMV_CIS: Attagene CIS-FACTORIAL HepG2 Assay for human CMV (Internal Marker) (AID 2282928); details: HepG2 CMV promoter reporter, transcription factor profiling; actives raise or lower the signal;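 also: endpoint acts as a background internal control marker rather than a target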
Summary of the method: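 Endogenous transcription factor activity read in HepG2 via transfected cis-promoter reporter units. After 24 h dosing, reporter mRNA measured by RT-PCR/capillary electrophoresis; gain or loss of signal fit relative to DMSO.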

Measured: AC50

CCOP(=O)(SC(C)CC)N1CCSC1=O (stereo not drawn)
not listed: [17] | [18] | [19]
inactive: all other assays above

CC(C1CC1)C(O)(Cn1cncn1)c1ccc(Cl)cc1 (stereo not drawn)
active: [10] 11.3 µM
not listed: [16] | [19]
inactive: all other assays above

CCOC(=O)CC(SP(=O)(OC)OC)C(=O)OCC (stereo not drawn)
not listed: [18]
inactive: all other assays above

C[N+]1(C)CCCCC1
not listed: [16] | [19]
inactive: all other assays above

CN1COCN(Cc2cnc(Cl)s2)C1=N[N+](=O)[O-]
not listed: [16] | [19]
inactive: all other assays above

COP(=O)(OC)C(O)C(Cl)(Cl)Cl (stereo not drawn)
active: [4] 100 µM | [17] 113 µM | [8] 32 µM | [9] 50 µM | [19] 22.1 µM | [12] 35.2 µM | [14] 30.1 µM
not listed: [18]
inactive: all other assays above

COc1cc(OC)nc(Sc2cccc(Cl)c2C(=O)O)n1
not listed: [11] | [15] | [19]
inactive: all other assays above

CCC(=NOC/C=C/Cl)C1=C(O)CC(C2CCOCC2)CC1=O (stereo not drawn)
not listed: [15] | [18]
inactive: all other assays above

C#CC(C)(C)NC(=O)c1cc(Cl)cc(Cl)c1
active: [8] 29 µM | [9] 20.5 µM | [14] 22.5 µM
not listed: [16] | [18] | [19]
inactive: all other assays above

COP(=O)(NC(C)=O)SC (stereo not drawn)
not listed: [15] | [19]
inactive: all other assays above

CCOP(=O)(OCC)Oc1cc(C)nc(C(C)C)n1
not listed: [15]
inactive: all other assays above

CCc1cccc(C)c1N(C(=O)CCl)C(C)COC (stereo not drawn)
active: [1] 87.6 µM | [3] 82.6 µM | [10] 32.1 µM | [12] 9.57 µM
not listed: [16] | [18] | [19]
inactive: all other assays above

C=C(C)[C@H]1Cc2c(ccc3c2O[C@@H]2COc4cc(OC)c(OC)cc4[C@@H]2C3=O)O1
active: [1] 1.62 µM | [2] 15.7 µM | [3] 1.15 µM | [4] 12.2 µM | [5] 4.05 µM | [8] 0.0337 µM | [9] 0.0249 µM | [12] 0.0044 µM | [14] 0.0104 µM | [15] 0.0229 µM
inactive: [6] | [7] | [10] | [11] | [13] | [16]

CNC(=O)Oc1cccc2c1OC(C)(C)O2
active: [1] 97 µM | [4] 99.4 µM | [8] 50 µM | [9] 19.3 µM | [12] 61 µM | [14] 42 µM
not listed: [15] | [18] | [19]
inactive: all other assays above

CN(C)[C@@H]1C(=O)C(C(N)=O)=C(O)[C@@]2(O)C(=O)C3=C(O)c4c(O)cccc4[C@@](C)(O)[C@H]3[C@H](O)[C@@H]12
inactive: [1] | [2] | [3] | [4] | [5] | [6] | [7] | [8] | [9] | [19] | [10] | [11] | [12] | [13] | [14] | [16]
active: [11] 66.3 µM and 37.9 µM | [14] 71.1 µM
